According to PubChem BioAssay (Tox21):
Where “and” joins values, the source holds several entries; their conditions need not be identical. Identical values can stand only once. Records with an inconclusive call do not appear. Calls of active or inactive are those of the source. Unless noted, the call rests on the fitted dose curve; in most records, active means well fitted curve in the direction sought with a large enough effect in the repeat runs; inconclusive means weak or mixed curves; inactive means no such curve, though single readings can be large; an effect the other way counts as inactive or inconclusive.

What was measured:
[1] = target: Luciferin 4-monooxygenase (Photinus pyralis) (UniProt P08659); test: qHTS assay to identify small molecule inhibitors of firefly luciferase (AID 1224835); further: nearly all actives have a fitted effect of over 25% in size
How it was run: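 Quantitative HTS format; KM concentrations of both substrates. Purified P. pyralis FLuc activity quantified from luminescence images.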

[2] = qHTS assay to identify small molecule agonists of the constitutive androstane receptor (CAR) signaling pathway - cell viability counter screen (AID 1224836); further: nearly all actives have a fitted effect of over 45% in size
How it was run: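 HepG2-CYP2B6-hCAR, 2500 cells/well, 4 h pre-incubation; cpd 15 conc + PK11195 0.75 uM final; 23 h, 37 C/5% CO2; CellTiter-Fluor, fluorescence.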

[3] = qHTS assay to identify small molecule antagonists of the constitutive androstane receptor (CAR) signaling pathway - cell viability counter screen (AID 1224837); further: nearly all actives have a fitted effect of over 45% in size
How it was run: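 HepG2 cells stably expressing hCAR and a CYP2B6-2.2kb reporter were plated and pre-incubated 4 hr at 37 C/5% CO2, then given compounds at 15 concentrations plus 50 nM CITCO (final). After 23 hr, viability was read by CellTiter-Fluor fluorescence.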

[4] = target: Nuclear receptor subfamily 1 group I member 3 (Homo sapiens) (UniProt Q14994); test: qHTS assay to identify small molecule antagonists of the constitutive androstane receptor (CAR) signaling pathway (AID 1224838); further: nearly all actives have a fitted effect of over 40% in size
How it was run: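 HepG2 cells stably co-transfected with hCAR and a CYP2B6-2.2kb luciferase reporter were seeded 4 h before compound addition at 15 concentrations. Cells were stimulated with 50 nM CITCO (final) for 24 h at 37 C; luciferase luminescence was then read.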

[5] = target: Nuclear receptor subfamily 1 group I member 3 (Homo sapiens) (UniProt Q14994); test: qHTS assay to identify small molecule agonists of the constitutive androstane receptor (CAR) signaling pathway (AID 1224839);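 further: HepG2 cells stably carrying human CAR and a CYP2B6 luciferase reporter; nearly all actives have a fitted effect of over 15% in size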
How it was run: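 HepG2-CYP2B6-hCAR cells, 2500/well, 4 h pre-incubation; compounds 15 conc.; PK11195 0.75 uM final; 24 h, 37 C/5% CO2; ONE-Glo luciferase read.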

[6] = qHTS assay to identify small molecule antagonists of the estrogen related receptor signaling pathway with the pleiotropic PPARgamma coactivator (PGC) from Tox21 10K library - cell viability counter screen (AID 1224840; active means well fitted cell-killing curve with a large enough effect in the repeat runs, not every such curve was filed as active; further: nearly all actives have a fitted effect of over 40% in size)
How it was run: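 PGC/ERR cells were seeded at 2,000 cells/well and left 6 hours at 37 C/5% CO2 before pin-tool addition of compounds in DMSO. After 17.5 hours at 37 C, CellTiter-Fluor was added and fluorescence read 30 minutes later.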

[7] = target: Thyrotropin receptor (Homo sapiens) (UniProt P16473); test: qHTS assay to identify small molecule agonists of the thyroid stimulating hormone receptor (TSHR) signaling pathway (AID 1224843; calls by dose curve; further: nearly all actives have a fitted effect of over 45% in size)
How it was run: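 Cell line HEK293 with TSHR; density 800/well. Exposure 30 min RT. Readout HTRF cAMP (cAMP-d2/anti-cAMP-cryptate), 1 h RT before reading.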

[8] = qHTS assay to identify small molecule agonists of the hypoxia (HIF-1) signaling pathway - cell viability counter screen (AID 1224844; calls by dose curve; further: nearly all actives have a fitted effect of over 50% in size)
How it was run: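 HRE-bla ME-180 cells in medium with 0.5% dialyzed FBS were preincubated 5 hrs at 37C, exposed to compounds for 17 hrs, then viability was read as CellTiter-Glo luminescence after 30 min at room temperature, in the reporter wells.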

[9] = qHTS RealTime-Glo MT Cell Viability Assay in HepG2 cells - 24 hour (AID 1224867); further: nearly all actives have a fitted effect of over 50% in size
How it was run: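 Tox21 10K library screened in qHTS format on HepG2 cells carrying RealTime-Glo reagents. Compounds were added after a 5 h preincubation, and the luminescent signal from continuous culture was measured repeatedly during 40 h treatment.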

[10] = qHTS RealTime-Glo MT Cell Viability Assay in HEK293 cells - 32 hour (AID 1224868); further: top concentration of the series differs between compounds; nearly all actives have a fitted effect of over 50% in size
How it was run: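 Luminescence generated by NanoLuc from substrate produced by living HEK293 cells served as the viability signal. Each value reflects the reading at its stated time point during continuous 40 h compound exposure at 37 C.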

[11] = A CellTox Green Cytotoxicity Assay to monitor cytotoxicity in HEK293 cells - 0 hour (AID 1224869); further: nearly all actives have a fitted effect of over 50% in size
How it was run: (§1)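 HEK293 cells premixed with CellTox Green dye were seeded at 600 cells/well and left 5 h at 37 C/5% CO2 before pin transfer of 23 nL compound in DMSO. Fluorescence from dye bound to dead-cell DNA was read during 40 h treatment.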

[12] = qHTS RealTime-Glo MT Cell Viability Assay in HepG2 cells - 40 hour (AID 1224870); further: nearly all actives have a fitted effect of over 50% in size
How it was run: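 HepG2 cells mixed with RealTime-Glo MT reagents (NanoLuc plus cell-permeant prosubstrate) were seeded at 600 cells/well, incubated 5 h at 37 C/5% CO2, then pinned with compounds in DMSO; nonlytic luminescence tracked viability during 40 h treatment.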

[13] = qHTS assay to identify small molecule agonists of H2AX (AID 1224845; active means well fitted activation curve with a large enough effect in the signal ratio in the repeat runs, not every such curve was filed as active; the % refers to the signal ratio)
How it was run: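 Wild-type CHO-K1 cells plated overnight, then exposed 3 hr at 37C to compounds at 15 concentrations (0.76% DMSO). Lysed, then HTRF anti-pH2AX(S139)-cryptate/anti-H2AX-d2 detection after 24 hr at room temperature; emissions 665 and 620 nm.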

[14] = A CellTox Green Cytotoxicity Assay to monitor cytotoxicity in HEK293 cells - 40 hour (AID 1224871); further: nearly all actives have a fitted effect of over 45% in size
How it was run: as §1

[15] = qHTS assay to identify small molecule antagonists of the estrogen related receptor signaling pathway with the pleiotropic PPARgamma coactivator (PGC) from Tox21 10K library (AID 1224841; call rule not given here)
How it was run: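 PGC/ERR reporter cells were seeded at 2,000 cells/well and held 6 hours at 37 C/5% CO2 before pin-tool addition of compounds in DMSO. After 18 hours at 37 C, One-Glo was added and luminescence read after 30 minutes at room temperature.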

[16] = qHTS assay to identify small molecule agonists of the estrogen related receptor signaling pathway with the pleiotropic PPARgamma coactivator (PGC) from Tox21 10K library (AID 1224842); further: nearly all actives have a fitted effect of over 15% in size
How it was run: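 PGC/ERR reporter cells (NTP line) were seeded 2,000 per well, rested 6 h at 37 C/5% CO2, then pin-dosed with compounds in DMSO for 18 h at 37 C; luciferase read by One-Glo luminescence after 30 min at room temperature.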

[17] = qHTS assay to identify small molecule agonists of the hypoxia (HIF-1) signaling pathway (AID 1224846; active means well fitted activation curve with a large enough effect in the signal ratio in the repeat runs, not every such curve was filed as active; the % refers to the signal ratio)
How it was run: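 HRE-bla ME-180 cells (beta-lactamase reporter under hypoxia response element) were plated at 2,000 cells/well in medium with 0.5% dialyzed FBS, rested 5 hrs, then given compounds in DMSO for 17 hrs at 37C, 5% CO2. Reporter induction was read with CCF4-AM FRET substrate.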

[18] = qHTS assay to identify small molecule agonists of H2AX - cell viability counter screen (AID 1224847; calls by dose curve; further: top concentration of the series differs between compounds; nearly all actives have a fitted effect of over 30% in size)
How it was run: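 Cells plated first: CHO-K1, 1000 per well in 10% FBS medium, incubated overnight at 37C. Then 15-point compound titration added (final DMSO 0.76%) for 3 hr. Finally CellTiter-Glo added and luminescence read.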

[19] = qHTS assay to identify small molecule antagonists of the estrogen related receptor (ERR) signaling pathway from Tox21 library (AID 1224848); further: nearly all actives have a fitted effect of over 50% in size
How it was run: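 Screening used an ERR reporter line supplied by NTP, exposed for 18 h at 37 C to library compounds delivered in DMSO. Signal was luciferase luminescence developed with ONE-Glo at room temperature for 30 min.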

[20] = qHTS assay to identify small molecule agonists of the estrogen related receptor (ERR) signaling pathway from Tox21 library (AID 1224849; calls by dose curve; further: nearly all actives have a fitted effect of over 15% in size); details: ERR reporter cell line, ONE-Glo luciferase, 18 h
How it was run: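 ERR reporter cell line (NTP) seeded, rested 6 h at 37 C/5% CO2, then pinned with Tox21 compounds in DMSO. After 18 h at 37 C, ONE-Glo luciferase luminescence was read following 30 min at room temperature.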
On the % scale 0 is the no-effect control and ±100 the full control effect.

Thyrotropin receptor (Homo sapiens), sequence (P16473 whole entry, looked up): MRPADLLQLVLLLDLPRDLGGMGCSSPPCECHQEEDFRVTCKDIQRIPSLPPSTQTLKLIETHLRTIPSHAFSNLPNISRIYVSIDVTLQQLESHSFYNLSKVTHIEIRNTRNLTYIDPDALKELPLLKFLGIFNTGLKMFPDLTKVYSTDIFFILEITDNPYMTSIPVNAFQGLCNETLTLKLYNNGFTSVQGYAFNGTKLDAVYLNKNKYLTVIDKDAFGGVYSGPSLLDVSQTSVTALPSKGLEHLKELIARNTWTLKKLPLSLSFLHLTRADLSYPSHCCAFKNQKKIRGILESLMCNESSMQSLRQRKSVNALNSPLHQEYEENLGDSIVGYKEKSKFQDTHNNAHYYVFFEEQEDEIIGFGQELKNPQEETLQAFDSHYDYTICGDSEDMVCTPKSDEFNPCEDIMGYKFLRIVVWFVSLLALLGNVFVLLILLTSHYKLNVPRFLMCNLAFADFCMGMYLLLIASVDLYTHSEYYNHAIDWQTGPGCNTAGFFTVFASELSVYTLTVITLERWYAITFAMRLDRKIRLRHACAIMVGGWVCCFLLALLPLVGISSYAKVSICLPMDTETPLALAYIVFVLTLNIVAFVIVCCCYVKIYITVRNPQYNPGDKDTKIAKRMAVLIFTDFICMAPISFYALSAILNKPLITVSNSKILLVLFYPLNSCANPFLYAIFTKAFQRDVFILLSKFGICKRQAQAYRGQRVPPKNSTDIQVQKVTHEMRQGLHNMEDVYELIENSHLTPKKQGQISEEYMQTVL
Nuclear receptor subfamily 1 group I member 3 (Homo sapiens), sequence (Q14994 whole entry, looked up): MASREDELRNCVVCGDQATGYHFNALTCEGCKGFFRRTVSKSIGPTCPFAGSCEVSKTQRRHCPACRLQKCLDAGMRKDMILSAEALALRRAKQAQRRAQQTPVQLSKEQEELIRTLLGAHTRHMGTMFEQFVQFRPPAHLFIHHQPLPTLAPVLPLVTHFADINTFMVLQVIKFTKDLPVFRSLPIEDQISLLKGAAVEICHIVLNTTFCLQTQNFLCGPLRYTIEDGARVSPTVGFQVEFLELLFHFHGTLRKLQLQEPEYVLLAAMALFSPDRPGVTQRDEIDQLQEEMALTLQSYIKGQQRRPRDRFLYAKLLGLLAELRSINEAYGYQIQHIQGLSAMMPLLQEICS
Luciferin 4-monooxygenase (Photinus pyralis), sequence (P08659 whole entry, looked up): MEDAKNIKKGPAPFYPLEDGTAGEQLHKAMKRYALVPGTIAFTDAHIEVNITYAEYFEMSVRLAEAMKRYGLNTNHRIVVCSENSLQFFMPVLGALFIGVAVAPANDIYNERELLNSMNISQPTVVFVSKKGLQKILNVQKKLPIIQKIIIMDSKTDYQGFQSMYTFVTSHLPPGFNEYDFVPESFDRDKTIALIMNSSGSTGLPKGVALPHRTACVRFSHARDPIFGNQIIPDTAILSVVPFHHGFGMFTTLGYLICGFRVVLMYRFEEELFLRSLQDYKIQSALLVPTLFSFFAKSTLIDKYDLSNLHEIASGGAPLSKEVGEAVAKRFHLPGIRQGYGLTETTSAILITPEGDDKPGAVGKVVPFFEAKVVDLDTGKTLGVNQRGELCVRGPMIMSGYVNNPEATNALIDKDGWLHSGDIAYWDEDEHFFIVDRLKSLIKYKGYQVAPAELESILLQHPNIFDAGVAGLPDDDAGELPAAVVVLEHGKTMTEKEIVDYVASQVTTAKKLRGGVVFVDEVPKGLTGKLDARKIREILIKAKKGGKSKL

Cc1cc(=O)oc2cc(O)ccc12
inactive: Potency [1] | Potency [2] | Potency [3] | Potency [4] | Potency [5] | Potency [6] | Potency [7] | Potency [8] | Potency [9] | Potency [10] | Potency [11] | Potency [12]

CN1CCC[C@H]1c1cccnc1
inactive: Potency [1] | Potency [2] | Potency [3] | Potency [4] | Potency [6] | Potency [8] | Potency [13] | Potency [9] | Potency [11] | Potency [12] | Potency [14]

Cc1ncc([N+](=O)[O-])n1C
inactive: Potency [2] | Potency [3] | Potency [4] | Potency [5] | Potency [6] | Potency [15] | Potency [16] | Potency [7] | Potency [13] | outcome [17] | Potency [18] | Potency [19] | activity change, positive = activation ([20]; at 42.5 µM (top of the series)) 5.13% | activity change, positive = activation ([20]; at 92.4 µM (top of the series)) 5.9% and -0.499% | Potency [9] | Potency [10] | Potency [11] | Potency [12]

Cc1cccc(C)c1
inactive: Potency [2] | Potency [3] | Potency [4] | Potency [5] | Potency [6] | Potency [15] | Potency [16] | Potency [7] | Potency [13] | outcome [17] | Potency [18] | Potency [19] | activity change, positive = activation ([20]; at 92.4 µM (top of the series)) -11.8% and 5.13% | Potency [9] | Potency [10] | Potency [11] | Potency [12] | Potency [14]

NC(=O)c1cccnc1
inactive: Potency [2] | Potency [3] | Potency [4] | Potency [5] | Potency [6] | Potency [7] | Potency [13] | outcome [17] | Potency [18] | Potency [9] | Potency [10] | Potency [11] | Potency [12]

CC(=O)C(=O)O
inactive: Potency [2] | Potency [3] | Potency [4] | Potency [5] | Potency [6] | Potency [7] | Potency [13] | outcome [17] | Potency [9] | Potency [11] | Potency [12] | Potency [14]

CC(C)c1c(C(=O)Nc2ccccc2)c(-c2ccccc2)c(-c2ccc(F)cc2)n1CC[C@@H](O)C[C@@H](O)CC(=O)O
inactive: Potency [2] | Potency [3] | Potency [4] | Potency [5] | Potency [6] | Potency [7] | Potency [8] | outcome [17] | Potency [9] | Potency [11] | Potency [12] | Potency [14]
